# From PubChem BioAssay (NCI)
# Values joined by “and” are separate entries in the source; they are usually repeats but may differ in a detail not shown here. Identical values can stand only once. About 83,000 compounds went through this panel and 20% of them were active in at least one assay; those are over-represented in the sample as a whole.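 Plates (96-well) were seeded with cells, treated with compound at one concentration, and incubated for 48 hours before percent growth was determined.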 Active and inactive are the calls of the source. Starred links: 1 amine or outer side, 2 acyl side, 3 side chain; linkers in the order of their positions; H or OH if unused. Positions of bridges follow the written chain, without caps; N, C: chain ends. Non-standard residues stand in square brackets, D forms with d. Residues, ends and D or L forms follow the SMILES beside them. Chains are numbered I, II in the order given. Actinocin(9to1) = Cc1c2oc3c(C)ccc(C(=O)[*:1])c3nc-2c(C(=O)[*:2])c(N)c1=O; aThr = C[C@H](O)[C@H](N)C(=O)O; NMeV = CN[C@H](C(=O)O)C(C)C; Sar = CNCC(=O)O
# System: SK-OV-3 ovarian
# Test: NCI-60 one-dose screen, 48 h (100 = growth as untreated, 0 = no growth, -100 = all killed)
# Details: 0.0025 µM
# Description: Growth inhibition of the SK-OV-3 human tumor cell line is measured as a screen for anti-cancer activity. Cells are grown in 96 well plates and exposed to the test compound for 48 hours. Compounds are tested at a single concentration, which is 10^-5 M for most compounds. The reported endpoint is percent growth (GI% or GIPRCNT), where numbers from 0 - 100% represent growth inhibition, and numbers from -100% - 0 represent cell death. For example, a value of 40 represents 60% growth inhibition. A value of 0 means no net growth occurred over the course of the experiment. A value of -40 indicates 40% of cells at the beginning of the experiment died by the end of the experiment. A value of -100 means all cells are dead at the end of the experiment.
# NCI-60 Human Tumor Cell Lines Screen was performed using the standard one-dose NCI protocol, which is described in more detail at https://dtp.cancer.gov/discovery_development/nci-60/default.htm.
# Compounds with GIPRCNT values below 10 were considered active. Activity score was based on GIPRCNT using the following formula: […]
# Score is 0 for GIPRCNT values of 100 or above, 50 for GIPRCNT values of 0, and 100 for GIPRCNT values of -100.
row,SMILES,growth
1,"Cc1c2oc3c(C)ccc(C(=O)N[C@@H]4C(=O)N[C@H](C(C)C)C(=O)N5CCC[C@H]5C(=O)N(C)CC(=O)N(C)[C@@H](C(C)C)C(=O)O[C@H]4C)c3nc-2c(C(=O)N[C@@H]2C(=O)N[C@H](C(C)C)C(=O)N3CCC[C@H]3C(=O)N(C)CC(=O)N(C)[C@@H](C(C)C)C(=O)O[C@H]2C)c(N)c1=O (I: [aThr][dV]P[Sar][NMeV] / II: [aThr][dV]P[Sar][NMeV]; ester I:1-I:C, II:1-II:C; linker I:N-II:N via Actinocin(9to1))",92.8% (inactive)

# Same assay, conditions: 10 µM
row,SMILES,growth
1,O=C(/C(=C/c1ccccc1)CBr)c1ccccc1,112% (inactive)
2,BrC/C=C/C[P+](c1ccccc1)(c1ccccc1)c1ccccc1,95.5% (inactive)
3,O=c1[nH]cc(F)c(=O)[nH]1,70% (inactive) and 74.7% (inactive)
4,CN1CCN(c2ccc3nc(-c4ccc5nc(-c6ccc(O)cc6)[nH]c5c4)[nH]c3c2)CC1,84.4% (inactive)
5,Nc1ccc2cc(Br)c3ccccc3c2c1,81.1% (inactive)
6,"Cc1c2oc3c(C)ccc(C(=O)N[C@@H]4C(=O)N[C@H](C(C)C)C(=O)N5CCC[C@H]5C(=O)N(C)CC(=O)N(C)[C@@H](C(C)C)C(=O)O[C@H]4C)c3nc-2c(C(=O)N[C@@H]2C(=O)N[C@H](C(C)C)C(=O)N3CCC[C@H]3C(=O)N(C)CC(=O)N(C)[C@@H](C(C)C)C(=O)O[C@H]2C)c(N)c1=O (I: [aThr][dV]P[Sar][NMeV] / II: [aThr][dV]P[Sar][NMeV]; ester I:1-I:C, II:1-II:C; linker I:N-II:N via Actinocin(9to1))",14.8% (inactive)
7,COc1cc(C(C)(C)C)cc(OC)c1C(O)(c1c(OC)cc(C(C)(C)C)cc1OC)c1c(OC)cc(C(C)(C)C)cc1OC,-86.7% (active)
8,CN(C)CCC(=O)c1c[nH]c2ccccc12,96.6% (inactive)
9,S=c1[nH]nc(Cc2ccccc2)c(=S)[nH]1,99.6% (inactive)
10,N#C/C(=C1C=C/C(=N\O)C(Cl)=C\1)c1ccccc1,37.5% (inactive)
11,Cc1cc(NCCCN(C)C)c2ccc3c(ccc4c(NCCCN(C)C)cc(C)nc43)c2n1,-39.4% (active)
12,CSc1ccc2c(c1)C(N1CCN(C)CC1)Cc1ccccc1S2 (stereo unspecified),86.2% (inactive)
13,Cc1cnc(/C=N\NC(N)=S)c2cccc(N)c12,22.9% (inactive)
14,CCCCCCCCCCCCCCCCCN,96.8% (inactive)

# Same assay, conditions: 25 µM
row,SMILES,growth
1,O=c1[nH]cc(F)c(=O)[nH]1,77.5% (inactive)
